Most compounds without a hit are left out; they make up all but 1.9% or so of the library.
MLLE-PAM2 inh: inhibitors of PABP1 MLLE–PAM2 peptide binding, primary screen, biochemical, fluorescence polarization, FITC-PAM2, GST-MLLE. Polyadenylate-binding protein 1 (Homo sapiens), P11940. inhibition, % at 20 µM. actives 0.36% (n = 360,000). AID 588489, 2011; in the data active = inhibition above about 35%, passing the limit was not always enough;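 also: plate controls were DMSO wells with GST-MLLE for no effect and wells lacking GST-MLLE protein for full effect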
PABP FP inh: PABP poly(A) RNA binding inhibitors, primary screen, biochemical, fluorescence polarization, uHTS; Polyadenylate-binding protein 1 (Homo sapiens), P11940; calls only at 35 µM; actives 1% (n = 290,000);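 also: calls also rest on retests at 20 µM and on dose response follow-up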
14-3-3 Bad PPI: inhibitors of 14-3-3 zeta/Bad binding, primary screen, biochemical, TR-FRET, bovine 14-3-3 zeta | 14-3-3 protein zeta/delta (Bos taurus), P63103 | TR-FRET 14-3-3zeta/Dy647-pBad peptide displacement, 1 h | inhibition, % at 21.7 µM | actives 0.71% (n = 220,000) | AID 781, 2007;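 active = inhibition above about 70%, limit read from the data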;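 also: 0% = full 14-3-3 plus peptide FRET controls and 100% = background without 14-3-3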
Target sequence (P63103 whole entry, looked up): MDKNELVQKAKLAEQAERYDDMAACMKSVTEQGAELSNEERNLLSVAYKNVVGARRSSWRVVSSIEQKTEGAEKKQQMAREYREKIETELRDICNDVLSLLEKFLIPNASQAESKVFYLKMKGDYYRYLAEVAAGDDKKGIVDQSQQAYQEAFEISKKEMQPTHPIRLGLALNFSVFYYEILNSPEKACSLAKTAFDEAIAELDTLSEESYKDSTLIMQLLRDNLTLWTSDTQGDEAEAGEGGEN
eIF4E 4G PPI: eIF4E–eIF4G protein interaction inhibitors, primary screen, biochemical, uHTS, TR-FRET, eIF4GI fragment | Eukaryotic translation initiation factor 4E (Mus musculus) + Eukaryotic translation … | TR-FRET eIF4E-eIF4GI(517-606) binding, 2 h | inhibition, % at 21.7 µM | actives 0.37% (n = 220,000);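 active = inhibition above about 30%, limit read from the data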;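 also: 0% = full FRET control wells and 100% = background wells lacking eIF4GI fragment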
eIF4H FP inh: human eIF4H binding inhibitors, primary screen, translation initiation inhibitor project, biochemical, uHTS, fluorescence polarization; eIF4H fluorescence polarization binding assay; inhibition, % at 35 µM; actives 0.94% (n = 290,000);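 also: calls also rest on retests at 20 µM and on dose response follow-up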
An asterisk follows results filed as active; i = inactive; ? = inconclusive; / = no result given; + = active, no number; [ ] = another dose, or the depositor's remark. Unless noted, no rule for the calls is given here.

SMILES	MLLE-PAM2 inh	PABP FP inh	14-3-3 Bad PPI	eIF4E 4G PPI	eIF4H FP inh
CN(Cc1cnc2nc(N)nc(N)c2n1)c1ccc(C(=O)NC(CCC(=O)O)C(=O)O)cc1C(F)(F)F (centres undefined)	21	/	/	/	/
CCOC(=O)C1CCN(C(=O)C2CC(=O)N(c3ccc4c(c3)OCCO4)C2)CC1 (centres undefined)	-2	+	/	/	19
Clc1ccc2oc(-c3ccccn3)nc2c1	-24	+	3	-4	16*
C=CCc1ccc(OCC(O)CN2CCCCC2)c(OC)c1 (centres undefined)	-32	i	-12	-11	-9
CCCC(c1nnnn1Cc1ccco1)N1CCC(C(N)=O)CC1 (centres undefined)	4	i	71*	-4	15
CC(C)(C)NC(=O)C(c1ccc(F)cc1)N(Cc1ccco1)C(=O)CCC(=O)Nc1ccccn1 (centres undefined)	6	i	/	/	6
Cc1ccc([N+](=O)[O-])cc1NCC(=O)NN	10	i	-2	1	1
CS(=O)(=O)Nc1nc2n(n1)C(c1ccccc1)C=C(c1ccc(Br)cc1)N2 (centres undefined)	147	+	8	-1	76*
O=C(c1nc2n(n1)C(c1ccc(Cl)cc1)C=C(c1ccccc1)N2)N1CCOCC1 (centres undefined)	60	+	3	0	66*
COC(=O)c1cccc(CN2C(=O)C(C)Sc3ccc(C(C)=O)cc32)c1 (centres undefined)	4	/	/	/	/
CCN(CC(=O)NCc1ccc(Cl)cc1)C(=O)/C=C/c1ccco1	-7	+	-4	13	16*
O=C(CN1CCN(c2ccccc2)CC1)NC(=O)NCc1ccco1	13	i	-5	8	-8
c1ccc(-c2nc(-c3ccncc3)n[nH]2)nc1	1	i	-9	54*	0
O=C(OCc1cc(=O)n2c(n1)sc1ccccc12)c1ccc(O)cc1	1	i	41	10	79*
CCNC(=S)N1N=C2c3ccccc3CCC2C1c1ccc(F)cc1 (centres undefined)	-53	i	-3	-4	-3
Cc1cc(Cl)c2oc(C(=O)N(C)Cc3ccon3)c(C)c2c1	-2	i	/	/	12
Nc1ccc2nc(CN3CCOCC3)[nH]c2c1	0	i	91*	-6	-2
C[n+]1ccccc1/C=C/c1ccc([N+](=O)[O-])cc1	-103	i	/	/	-1
Oc1ccc(CN2CCCCC2)c2cccnc12	16	i	-12	-3	85*
CC1OC(OC2C(OC3C(O[C@H]4CC[C@]5(C)C6C=C[C@]78OC[C@@]9(CC[C@@H](C)[C@H](C)C97)[C@H](O)C[C@@]8(C)[C@]6(C)CC[C@H]5C4(C)C)OC(C)C(O)C3O)OC(CO)C(O)C2O)C(O)C(O)C1O (some centres undefined)	/	i	1	56*	0
c1ccc(-n2ncc3c2ncn2nc(-c4ccco4)nc32)cc1	15	i	9	6	50*
CCNC(=O)COC(=O)c1cc(-c2ccco2)nc2ccccc12	-9	+	40	25	89*
CCN(c1ccccc1)S(=O)(=O)c1ccc(Cl)c(NC(=O)CN2CCN(C)CC2)c1	-63	/	/	/	/
Cc1ccc(C(O)c2ncc(-c3ccccc3F)[nH]2)c(C)c1 (centres undefined)	8	/	/	/	/
Cc1cc(C)nc(SCc2ccc(Cl)cc2)n1	6	i	/	/	-7
SMILES	MLLE-PAM2 inh	PABP FP inh	14-3-3 Bad PPI	eIF4E 4G PPI	eIF4H FP inh
CCOc1cc(CNc2ccccc2SC)ccc1O	/	i	18	-4	-4
CCOC(=O)c1c(NC(=O)COC(=O)c2ccc(Cl)nc2)sc(C)c1C	14	/	/	/	/
CCOc1ccccc1-n1c(=S)sc2c(=O)n(-c3ccc(C)cc3)c(=S)[nH]c21	21	+	-5	1	+
COCCNC(=O)C(c1ccc(F)cc1)N(C(=O)CCC(=O)Nc1nccs1)c1ccc(C)cc1 (centres undefined)	5	i	-4	2	-7
COc1cc(NS(=O)(=O)c2ccc(NC(=S)NC(=O)/C=C/c3ccc(F)cc3)cc2)ncn1	41*	i	-12	0	6
COc1cc(CNCc2ccccc2Cl)ccc1OCC(=O)NC1CCCCC1	0	i	/	/	1
Cc1cc(C)cc(NC(=O)c2ccccc2CC[N+](=O)[O-])c1	4	i	0	76*	-8
CCOCCCNC(=S)N1CCN(Cc2ccc3c(c2)OCO3)CC1	-120	i	95*	0	3
CO[C@@]12[C@@H]3N[C@@H]3CN1C1=C(C(=O)C(N)=C(C)C1=O)[C@@H]2COC(N)=O	2	/	/	/	/
CCN(CC)c1ccc2nc3ccccc3[n+](CC)c2c1	-113	+	/	/	39
CCCCCOc1ccc(/C=c2\sc3nc(=O)c(-c4ccccc4)nn3c2=O)cc1OC	11	i	-10	0	16
Cc1ccccc1OCC(=O)OCC(=O)NC1CCCCCC1	8	/	/	/	/
COc1cc(O)cc2cc3c(c(O)c12)C(=O)CC(C)(O)O3 (centres undefined)	45*	+	8	71*	72*
CC12CC3(C)CC(C)(C1)CC(C(=O)NC(=S)N1CCCC1)(C2)C3	-79	i	-8	32*	14
Cn1cc(/C=N\O)nc2c(=O)n(-c3ccccc3)c(=O)nc1-2	37*	i	-15	0	99
NC(CO)(CO)COCc1ccccc1	10	+	-12	0	68
COc1cc(/C=C(\CC(=O)O)c2nc3ccccc3s2)cc(OC)c1O	-8	i	-4	0	-4
Cn1c2ccccc2c2ccc3c(c21)C(=O)C=CC3=O	31	/	/	/	/
CCN(c1ccccc1C(=O)O)S(=O)(=O)c1ccc2[nH]c(=O)[nH]c2c1	-7	i	/	/	-8
COc1ccc(/C(C)=N/NC(=O)CNC(=O)c2cccnc2)cc1	-5	i	/	/	-3
Clc1ccc(/C=N/N2CCN(Cc3ccccc3)CC2)cc1	9	i	/	/	0
c1ccc2[nH]c(CN3CCOCC3)nc2c1	-2	i	2	-1	-7
CCOC(=O)c1cc(-c2ccc(OC)cc2)nn1-c1ccccc1C(=O)O	0	i	2	34*	48
Cc1nc(-c2ccccc2)[nH]c(=O)c1Oc1ccc(Cl)cc1Cl	-14	i	-15	-3	1
COc1ccc2[nH]c(C)c(C(=O)CN3CCN(C/C=C/c4ccccc4)CC3)c2c1	-1	i	3	4	3
COC(=O)/C=C/C(=O)N1CCN(c2ccccc2C)CC1	-5	i	-32	42*[fluorescence artefact?]	2
CCc1ccccc1OCCCCN1CCCC1	1	i	66	6	1

Screening data: PubChem BioAssay, several laboratories
